The values below come from PubChem BioAssay AID651871 (Sanford-Burnham Center for Chemical Genomics, 2012).

Structures are written as SMILES. Values joined by “and” are separate entries in the source; they are usually repeats but may differ in a detail not shown here. Equal values may be shown once.

In this test the test system is H9c2. The test can be described thus: protection of cardiomyocytes from stress damage, SAR follow-up, cell-based, panel, H9c2 and HL-1, ATP luminescence, set 2 (AID 651871).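 Further: cells exposed to stressor for 2 h before ATP readout; reference of the scale not given here.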 The settings on record: H9c2/HL-1 cardiomyocytes, 2-deoxyglucose stress, with 2-deoxyglucose, run 4, at 79 µM (top of the series).
In the case of `COc1ccc2nc(-c3cc(OC)c(OC)c(OC)c3)cc(C(=O)NCC(=O)Nc3ccc(C(C)=O)cc3)c2c1`, the activity (protection/inhibition) came out at 80.7%.
The value for `CCOC(=O)c1cccc(NC(=O)CNC(=O)c2cc(-c3cc(OC)c(OC)c(OC)c3)nc3ccccc23)c1` was 87.2%.
Turning to `COc1ccc2c(c1OC)C(=O)N1c3ccccc3C(=O)N(Cc3cccc(Cl)c3Cl)C21` (stereo not drawn), the activity (protection/inhibition) was 57.7% and -8.42%.
